Experimental data taken from PubChem BioAssay AID1159580 (chemical genetic matrix, 2015).
The campaign covered roughly 5,500 compounds. About 2,000 (36%) were called active. Not shown: some 18% with an inconclusive outcome. Some of the results follow. Values without a mark were called inactive. Rule as the data show it: active = normalized growth mostly below about 0.91 (no sharp cut-off); inconclusive = no clear call, values can overlap the other calls; inactive = mostly above about 0.92.

Experiment: chemical genetic growth profiling, strain panel (AID 1159580);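 also: tested at 20 µM; growth read once vehicle control cultures reached saturation at 30 °C; 1 = growth at the plate median or of vehicle wells; lower values mean less growth of the strain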
Details: S. cerevisiae deletion strains, growth OD

## O=C(O)C1=CC(=C(c2ccc(O)c(C(=O)O)c2)c2ccc(O)c(C(=O)O)c2)C=CC1=O
Locus YAL013W, strain DEP1, active compounds read low
  normalized growth: 0.976
Locus YAL021C, strain ccr4, active compounds read low
  normalized growth: 0.952
Locus YAL026C, strain drs2, active compounds read low
  normalized growth: 0.983
Locus YAL030W, strain snc1, active compounds read low
  normalized growth: 0.986
Locus YAL040C, strain CLN3, active compounds read low
  normalized growth: 1.02
Locus YBL061C, strain skt5, active compounds read low
  normalized growth: 0.963
Locus YBR009C, strain hhf1, active compounds read low
  normalized growth: 1
Locus YBR023C, strain chs3, active compounds read low
  normalized growth: 0.976
Locus YBR171W, strain sec66, active compounds read low
  normalized growth: 0.963
Locus YBR231C, strain swc5, active compounds read low
  normalized growth: 0.954
Locus YBR279W, strain paf1, active compounds read low
  normalized growth: 0.968
Locus YCL011C, strain gbp2, active compounds read low
  normalized growth: 0.974
Locus YCL016C, strain dcc1, active compounds read low
  normalized growth: 0.995
Locus YCL061C, strain MRC1 (second series), active compounds read low
  normalized growth: 0.98
Locus YCL061C, strain MRC1, active compounds read low
  normalized growth: 0.999
Locus YCL069W, strain vba3, active compounds read low
  normalized growth: 0.972
Locus YCR088W, strain abp1, active compounds read low
  normalized growth: 0.985
Locus YDL005C, strain med2, active compounds read low
  normalized growth: 0.966
Locus YDL040C, strain nat1, active compounds read low
  normalized growth: 0.987
Locus YDR001C, strain nth1, active compounds read low
  normalized growth: 0.992
Locus YDR069C, strain doa4, active compounds read low
  normalized growth: 0.917
Locus YDR137W, strain rgp1, active compounds read low
  normalized growth: 1.06
Locus YDR150W, strain NUM1, active compounds read low
  normalized growth: 0.97
Locus YDR159W, strain sac3, active compounds read low
  normalized growth: 1.03
Locus YDR195W, strain ref2
  normalized growth: 1
Locus YDR297W, strain sur2, active compounds read low
  normalized growth: 0.978
Locus YDR334W, strain swr1, active compounds read low
  normalized growth: 0.957
Locus YDR335W, strain msn5, active compounds read low
  normalized growth: 0.965
Locus YDR392W, strain spt3, active compounds read low
  normalized growth: 0.95
Locus YEL003W, strain gim4, active compounds read low
  normalized growth: 0.973
Locus YEL037C, strain rad23, active compounds read low
  normalized growth: 0.966
Locus YEL061C, strain CIN8 (second series), active compounds read low
  normalized growth: 0.979
Locus YER002W, strain NOP16, active compounds read low
  normalized growth: 1.02
Locus YER015W, strain faa2, active compounds read low
  normalized growth: 0.952
Locus YER016W, strain bim1, active compounds read low
  normalized growth: 0.985
Locus YER111C, strain swi4, active compounds read low
  normalized growth: 0.961
Locus YER155C, strain BEM2 (second series), active compounds read low
  normalized growth: 0.953
Locus YFR010W, strain ubp6, active compounds read low
  normalized growth: 0.976
Locus YGL167C, strain pmr1, active compounds read low
  normalized growth: 0.97
Locus YGL173C, strain kem1, active compounds read low
  normalized growth: 0.984
Locus YGL227W, strain vid30, active compounds read low
  normalized growth: 0.988
Locus YGL240W, strain doc1, active compounds read low
  normalized growth: 0.985
Locus YGL253W, strain hxk2, active compounds read low
  normalized growth: 0.978
Locus YGR229C, strain SMI1, active compounds read low
  normalized growth: 0.823 (active)
Locus YHR013C, strain ard1, active compounds read low
  normalized growth: 0.952
Locus YHR027C, strain rpn1, active compounds read low
  normalized growth: 0.98
Locus YHR030C, strain SLT2, active compounds read low
  normalized growth: 1.01
Locus YHR079C, strain IRE1, active compounds read low
  normalized growth: 1
Locus YHR142W, strain chs7, active compounds read low
  normalized growth: 0.946
Locus YJL092W, strain hpr5, active compounds read low
  normalized growth: 0.97
Locus YJL095W, strain BCK1 (second series), active compounds read low
  normalized growth: 0.963
Locus YJL095W, strain BCK1, active compounds read low
  normalized growth: 0.982
Locus YJL115W, strain asf1, active compounds read low
  normalized growth: 0.999
Locus YJL129C, strain trk1, active compounds read low
  normalized growth: 1.01
Locus YJL154C, strain vps35, active compounds read low
  normalized growth: 0.982
Locus YJL164C, strain tpk1, active compounds read low
  normalized growth: 0.969
Locus YJL166W, strain qcr8, active compounds read low
  normalized growth: 0.979
Locus YJL187C, strain SWE1, active compounds read low
  normalized growth: 0.969
Locus YJR066W, strain TOR1, active compounds read low
  normalized growth: 0.877
Locus YJR075W, strain HOC1, active compounds read low
  normalized growth: 0.974
Locus YKL160W, strain elf1, active compounds read low
  normalized growth: 0.976
Locus YKR026C, strain gcn3, active compounds read low
  normalized growth: 0.989
Locus YKR091W, strain srl3, active compounds read low
  normalized growth: 0.981
Locus YLL001W, strain dnm1, active compounds read low
  normalized growth: 0.998
Locus YLL026W, active compounds read low
  normalized growth: 0.985
Locus YLL041C, strain sdh2, active compounds read low
  normalized growth: 0.981
Locus YLR027C, strain aat2, active compounds read low
  normalized growth: 0.981
Locus YLR113W, strain HOG1, active compounds read low
  normalized growth: 1.05
Locus YLR221C, strain rsa3, active compounds read low
  normalized growth: 0.983
Locus YLR258W, strain gsy2, active compounds read low
  normalized growth: 0.967
Locus YLR262C, strain YPT6 (second series), active compounds read low
  normalized growth: 0.973
Locus YLR320W, strain mms22, active compounds read low
  normalized growth: 0.985
Locus YLR342W, strain FKS1, active compounds read low
  normalized growth: 0.978
Locus YLR357W, strain rsc2, active compounds read low
  normalized growth: 0.857
Locus YLR370C, strain arc18, active compounds read low
  normalized growth: 0.98
Locus YLR384C, strain iki3, active compounds read low
  normalized growth: 0.957
Locus YML120C, strain ndi1, active compounds read low
  normalized growth: 0.978
Locus YMR058W, strain fet3, active compounds read low
  normalized growth: 0.714 (active)
Locus YMR125W, strain sto1, active compounds read low
  normalized growth: 0.958
Locus YMR129W, active compounds read low
  normalized growth: 0.989
Locus YMR205C, strain PFK2, active compounds read low
  normalized growth: 1.01
Locus YMR231W, strain pep5, active compounds read low
  normalized growth: 0.946
Locus YNL071W, strain lat1, active compounds read low
  normalized growth: 0.974
Locus YNL175C, strain NOP13, active compounds read low
  normalized growth: 1
Locus YNL183C, strain NPR1, active compounds read low
  normalized growth: 0.913
Locus YNL197C, strain WHI3, active compounds read low
  normalized growth: 1
Locus YNL209W, strain ssb2, active compounds read low
  normalized growth: 0.952
Locus YNL224C, strain SQS1, active compounds read low
  normalized growth: 1.03
Locus YNL248C, strain rpa49, active compounds read low
  normalized growth: 0.999
Locus YNL322C, strain KRE1 (second series), active compounds read low
  normalized growth: 0.999
Locus YNL322C, strain KRE1, active compounds read low
  normalized growth: 0.93
Locus YNR049C, strain mso1, active compounds read low
  normalized growth: 0.992
Locus YOR001W, strain rrp6, active compounds read low
  normalized growth: 0.959
Locus YOR070C, strain gyp1, active compounds read low
  normalized growth: 0.995
Locus YOR080W, strain dia2, active compounds read low
  normalized growth: 0.988
Locus YOR083W, strain WHI5 (second series), active compounds read low
  normalized growth: 0.999
Locus YOR083W, strain WHI5, active compounds read low
  normalized growth: 0.97
Locus YOR106W, strain vam3, active compounds read low
  normalized growth: 0.836 (active)
Locus YOR231W, strain MKK1, active compounds read low
  normalized growth: 1.01
Locus YOR265W, strain rbl2, active compounds read low
  normalized growth: 0.99
Locus YOR270C, strain vph1, active compounds read low
  normalized growth: 0.942
Locus YOR290C, strain snf2, active compounds read low
  normalized growth: 0.966
Locus YPL051W, strain arl3, active compounds read low
  normalized growth: 0.907 (active)
Locus YPL055C, strain LGE1, active compounds read low
  normalized growth: 0.961
Locus YPL078C, strain atp4, active compounds read low
  normalized growth: 0.982
Locus YPL106C, strain sse1, active compounds read low
  normalized growth: 0.915
Locus YPL240C, strain hsp82, active compounds read low
  normalized growth: 0.973
Locus YPL256C, strain CLN2, active compounds read low
  normalized growth: 1.06
